Gli-Sufu block: blocks Gli-Sufu signaling in a luciferase reporter; Sufu-KO-LIGHT fibroblasts, Gli luciferase reporter luminescence; inhibition, % at 5 µM; 340,000 compounds, 0.74% hits;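 active = inhibition above about 55%, limit read from the data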;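 note: 0% = DMSO-treated cells and 100% = wells with medium but no cells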
CSC inhib: blocks cancer stem cells. cancer stem cell-like cells viability, luminescence. inhibition, % at 7.5 µM. 300,000 compounds, 1.1% hits. AID 2717; in the data active = inhibition above about 75%; tested in HMLE shEcad cells
Shn3 inh set2: inhibitors of Schnurri-3 3'UTR reporter in osteoblasts; Clone20 osteoblast Shn3 3'UTR firefly luciferase, 24 h; inhibition, % at 12.5 µM; 360,000 compounds, 0.52% hits;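 active = mean inhibition of at least 75% with every replicate also reaching 75%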;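 note: 0% = median of neutral control wells and 100% = pilot-screen positive control compound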
Beta apoptosis: blocks beta cell apoptosis. protection from apoptosis, % (no concentration beside the values). INS-1E cytokine-induced death, ATP luminescence, 48 h; percent of positive-control rescue, neutral wells zero. 300,000 compounds, 0.8% hits;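 active = Every replicate reaches about 75%, or at least half do and their mean reaches it too, limit read from the data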;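 note: 0% = cytokine-treated negative control wells and 100% = positive control rescue; higher means more ATP so stronger rescue from cytokine killing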
PAX8 reporter: inhibitors of PAX8 transcriptional activity in RMG-I cells; RMG-I TPO-luciferase reporter, SteadyGlo, 24 h; inhibition, % at 12.6 µM; 360,000 compounds, 1.2% hits; AID 652154;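 active = mean replicate inhibition at least 60% with every replicate also reaching 60%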;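 note: luciferase light reporting Pax8 driven TPO promoter activity; plate controls were median of neutral control wells for no effect and mitoxantrone controls for full effect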
Mdm2 MdmX PPI: human Mdm2/MdmX binding inhibition. O15151+Q00987. SaOS-2 split-luciferase Mdm2/MdmX complementation, luminescence. inhibition, % at 8 µM. 330,000 compounds, 3% hits;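 active = inhibition of at least 50% at 8 µM in the primary screen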
Target sequence (O15151 whole entry, looked up): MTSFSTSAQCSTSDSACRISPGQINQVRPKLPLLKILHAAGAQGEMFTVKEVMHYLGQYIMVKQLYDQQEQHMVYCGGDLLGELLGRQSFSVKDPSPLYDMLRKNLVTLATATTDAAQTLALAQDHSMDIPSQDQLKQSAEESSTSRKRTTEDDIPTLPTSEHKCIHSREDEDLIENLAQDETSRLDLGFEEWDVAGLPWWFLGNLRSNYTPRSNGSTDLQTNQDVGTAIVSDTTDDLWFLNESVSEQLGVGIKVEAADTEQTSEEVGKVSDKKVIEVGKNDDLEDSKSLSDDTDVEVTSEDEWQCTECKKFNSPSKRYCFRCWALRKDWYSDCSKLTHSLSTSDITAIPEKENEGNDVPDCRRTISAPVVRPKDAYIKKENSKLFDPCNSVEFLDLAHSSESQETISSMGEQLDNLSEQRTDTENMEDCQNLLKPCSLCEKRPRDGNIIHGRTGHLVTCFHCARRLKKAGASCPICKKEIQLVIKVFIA
Target sequence (Q00987 whole entry, looked up): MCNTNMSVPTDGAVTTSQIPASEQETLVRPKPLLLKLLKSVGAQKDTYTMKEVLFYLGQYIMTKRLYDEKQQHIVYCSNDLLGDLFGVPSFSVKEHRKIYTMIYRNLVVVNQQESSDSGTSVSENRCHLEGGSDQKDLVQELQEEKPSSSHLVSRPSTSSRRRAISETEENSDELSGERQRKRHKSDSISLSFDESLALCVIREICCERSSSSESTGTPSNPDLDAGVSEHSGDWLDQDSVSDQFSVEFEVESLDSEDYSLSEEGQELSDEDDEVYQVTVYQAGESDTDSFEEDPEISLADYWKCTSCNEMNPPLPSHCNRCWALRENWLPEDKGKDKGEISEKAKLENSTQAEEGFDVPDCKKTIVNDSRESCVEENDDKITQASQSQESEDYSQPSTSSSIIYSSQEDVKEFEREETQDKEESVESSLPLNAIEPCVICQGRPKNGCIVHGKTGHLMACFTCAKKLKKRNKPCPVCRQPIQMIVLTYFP
* = called active by the depositor; / = no result given; ! = a repeat was not active. Shown are actives, neighbours in structure and some others; about 4% of the full set was active somewhere.

SMILES	Gli-Sufu block	CSC inhib	Shn3 inh set2	Beta apoptosis	PAX8 reporter	Mdm2 MdmX PPI
COc1cc(OC)cc(C2=Cc3ccccc3C(CC(C)=O)N2c2ccc(-c3cccs3)cc2)c1 (stereo not drawn)	/	/	/	/	69.7*	/
CCN1CCN(c2cc(C)c3cc(NC(=O)c4ccc(OC)c(OC)c4)ccc3n2)CC1	6.9	19.3	-39.1	11.0	57.1	38.4
C=C(C)COc1ccc(-c2nc(N)ncc2-c2ccc(Br)cc2)c(O)c1	6.2	106.6*	-66.0	-2.2	0.6	18.7
COc1ccccc1/C=C1\SC(=O)N(CCC(=O)NCCCn2ccnc2)C1=O	-5.4	97.3*	-11.7	125.2*	-40.5	0.2
COc1ccc(S(=O)(=O)Nc2cccc3c2O[C@H](CN(C)S(=O)(=O)c2ccc(C)cc2)[C@H](C)CN([C@H](C)CO)C3=O)cc1	/	/	/	/	-11.8	/
CC1(NC(=O)CCc2ccccc2)CCN(CCCc2ccccc2)C1=O (stereo not drawn)	-1.1	-2.9	0.9	-0.7	-5.0	-1.4
COc1cccc(C(=O)N/N=C/c2ccc(OC3CSC3)cc2)c1	1.3	64.3	-7.4	3.9	/	4.3
O=C(Nc1ccc(Cl)cc1)N1C[C@H]2[C@@H](c3ccccc31)[C@H](CO)N2C(=O)c1ccccn1	/	/	/	/	-30.9	/
CS(=O)(=O)N1CCCCN2[C@@H](CO)[C@H](c3ccc(C#Cc4ccccn4)cc3)[C@@H]2C1	/	/	/	/	-10.7	/
CN(C)C(=O)[C@@H]1[C@@H](CO)[C@@H]2Cn3c(ccc(-c4ccc(F)cc4)c3=O)[C@@H]2N1C(=O)c1ccccn1	/	/	/	/	-11.2	/
O=C(N/N=C/c1cc2c3c(c1O)CCCN3CCC2)c1ccccc1O	17.3	/	82.4	/	62.3*	/
COc1ccc2c(c1)OC/C(=C/c1cccs1)C2=O	-48.8	-9.0	-134.3	-3.2	111.7*	-147.5
CC1(C)C[C@@H]2C[C@@](C)(CN2C(=O)c2cc(COc3cccc(C(F)(F)F)c3)on2)C1	19.4	95.8*	6.1	103.9*	-35.1	9.6
COc1ccc(CN(C)C[C@H]2OCCCC[C@H](C)Oc3ccc(NC(=O)Nc4ccc(C(F)(F)F)cc4)cc3C(=O)N([C@H](C)CO)C[C@H]2C)cc1	/	/	/	/	102.0*	/
CNc1ccc(Br)cc(C(=O)/C=C/c2ccc(Cl)cc2Cl)c1=O	-9.0	11.5	-6.0	-1.1	66.5*	9.8
O=[N+]([O-])c1ccc(N2CCN(Cc3ccccc3)CC2)c2c1no[n+]2[O-]	/	/	77.4	/	98.9*	/
O=C(c1ccc(-c2nc3ccccc3s2)s1)N1CCOCC1	10.3	23.7	/	13.2	66.3*	49.6
O=C(NC1Cc2ccccc2C1)[C@@H]1[C@@H](CO)[C@@H]2Cn3c(ccc(-c4ccccc4)c3=O)[C@H]1N2	/	/	/	/	16.1	/
C#CCOc1ccc(C2C3=C(COC3=O)Nc3cc4c(cc32)OCO4)cc1OC (stereo not drawn)	-18.8	/	1.7	/	86.1*	/
COC(=O)C[C@H]1CC[C@H]2[C@@H](COc3ccc(NC(=O)c4cncs4)cc3C(=O)N2C)O1	/	/	/	/	8.4	/
Cc1sc2c3ccsc3ccc2[n+]1C	-2.4	17.6	-2.3	-14.4	22.7	11.7
Cc1ccc(S(=O)(=O)Nc2ccc3c(c2)CC(=O)N([C@@H](C)CO)C[C@H](C)[C@H](CN(C)S(=O)(=O)c2ccccc2)O3)cc1	/	/	/	/	-4.8	/
Cc1nnc(N/N=C/c2ccccc2F)n1N	2.5	-16.7	-12.0	-6.3	20.4	30.4
COc1ccc(S(=O)(=O)Nc2ccc3c(c2)C(=O)N([C@@H](C)CO)C[C@H](C)[C@@H](CN(C)C(=O)Nc2ccc(C(F)(F)F)cc2)OCCCC[C@@H](C)O3)cc1	/	/	/	/	84.0*	/
COc1cc(/C=N/Nc2nc(Nc3ccccc3)nc(N3CCCCC3)n2)ccc1OCC(=O)O	-8.6	28.0	20.8	16.3	-4.9	15.2
SMILES	Gli-Sufu block	CSC inhib	Shn3 inh set2	Beta apoptosis	PAX8 reporter	Mdm2 MdmX PPI
COc1ccc(S(=O)(=O)N2CC[C@H]3[C@@H](CO)N(C)c4ccc(-c5ccc(F)cc5)cc4[C@H]32)cc1	/	/	/	/	-0.7	/
COc1ccc2o/c(=N\O)c(C(=O)Nc3ccccc3OC)cc2c1	9.7	-5.5	-14.0	7.5	/	38.6
CC(=O)c1ccc(NC(=O)c2ccc([N+](=O)[O-])o2)cc1	18.4	79.6*	-66.4	-7.7	24.7	12.1
Cc1cc(C)c(C)c(S(=O)(=O)N2CCC(C(=O)N3CCN(c4ccc(F)cc4)CC3)CC2)c1C	-27.4	/	14.5	/	14.0	/
CCN(CC)c1ccc(C(=O)NNC(=O)CCNC(=O)c2ccccc2)cc1	/	0.7	-15.0	-2.9	-21.2	-37.9
C[C@H]1CN([C@@H](C)CO)C(=O)c2cccc(NC(=O)CCCCCC(=O)Nc3ccccc3N)c2O[C@@H]1CN(C)Cc1ccc(Cl)c(Cl)c1	/	/	/	/	65.1*	/
O=C(CCCc1nc(-c2ccc(Cl)cc2)no1)NC1CCCC1	49.6	33.1	65.8	106.9*	18.9	14.5
CCOC(=O)c1ccc(NC(=O)CC2S/C(=N/N=C/c3c[nH]c4ccccc34)NC2=O)cc1 (stereo not drawn)	-0.7	88.4*	2.3	-6.0	-8.6	35.0
Cn1c(SCC(=O)N/N=C/c2ccc([N+](=O)[O-])s2)nnc1-c1ccc(Cl)cc1	1.1	59.1	1.1	88.8*	/	3.8
COc1cc([N+](=O)[O-])cc(/C=N/NC(=O)CSc2nnc(-c3ccccc3)n2C)c1O	1.4	-4.0	/	-11.5	/	26.3
CCOc1ccc(CCNC(=O)CSc2nn(-c3ccc(C)c(Cl)c3)c(=S)s2)cc1OCC	-4.2	-8.3	11.7	-1.6	81.5*	22.4
C[C@H]1CN([C@@H](C)CO)C(=O)c2c(c3ccccc3n2C)-c2ccccc2CO[C@H]1CN(C)Cc1cccnc1	/	/	/	/	-2.6	/
Cc1noc(C)c1C(=O)N(C)C[C@H]1OCc2ccccc2-c2ccccc2C(=O)N([C@H](C)CO)C[C@@H]1C	/	/	/	/	-19.8	/
CCN(CC)c1ccc(N=Cc2ccc([N+](=O)[O-])o2)cc1	-20.9	23.4	18.7	75.4*	-4.5	38.7
Oc1ccc(Br)cc1-c1cc(-c2ccccc2)n[nH]1	12.8	120.4*	5.0	20.8	/	39.1

Bioassay records deposited in PubChem BioAssay by several laboratories.
